High-throughput results deposited in PubChem BioAssay by several laboratories.
NALP3 yeast inh = NALP3 inhibition in yeast; Yeast reconstituted NLRP3/ASC/caspase-1, beta-gal luminescence, 24 h; inhibition, % at 10 µM; 330,000 tested, 0.39% active; AID 2825;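 active = inhibition of 50% or more; inactive = inhibition below 50%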;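 also: plate controls were induced DMSO wells for no effect and uninduced yeast grown without galactose for full effect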
TIM10 inh = growth inhibitors of TIM10 yeast strain; S. cerevisiae TIM10 strain growth, BacTiter-Glo luminescence, 24 h; inhibition, % at 10 µM; 330,000 tested, 1.4% active; AID 463195;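 active = inhibition of 40% or more at the single tested concentration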;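 also: wild-type TIM10 isogenic control strain grown at permissive 25 °C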
tim23-1 inh = tim23-1 yeast growth inhibition | 330,000 tested, 1.3% active | S. cerevisiae tim23-1 growth, BacTiter-Glo luminescence, 24 h | inhibition, % at 20 µM;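 active = growth inhibition of the mutant yeast at or above 50%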;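 also: temperature-sensitive mutant grown at 25 °C; plate controls were DMSO-treated mutant yeast for no effect and medium wells lacking yeast for full effect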
tim10-1 inh = growth inhibitors of tim10-1 mutant yeast; 330,000 tested, 2.2% active; S. cerevisiae tim10-1 ts strain growth, BacTiter-Glo, 24 h; inhibition, % at 20 µM; AID 463190;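 active = inhibition of at least 40%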;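 also: mutant grown at 25 °C; 0% = DMSO wells with yeast and 100% = wells holding no yeast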
NALP1 yeast inh = blocks the NALP1 inflammasome reconstituted in yeast. 280,000 tested, 0.61% active. S. cerevisiae NALP1/ASC/caspase-1 growth, X-gal OD620, 72 h. inhibition, % at 10 µM; in the data active = inhibition mostly above about 24%, no sharp cut-off; inactive = mostly below about 32%
V-ATPase pH = alters yeast V-ATPase proton transport. S. cerevisiae, pHLuorin cytosolic pH fluorescence. response, % at 10 µM. 350,000 tested, 0.37% active. AID 504577; in the data active = response mostly above about 7.3%, no sharp cut-off; inactive = mostly below about 5.4%; also: actives read high
NALP3 yeast conf = NALP3 inhibition confirmation in yeast | shares compounds with NALP3 yeast inh | AID 435006 | inhibition, % at 10 µM | 1,300 tested, 81% active | yeast expressing human NALP3, luminescence; in the data active = inhibition above about 48%
Casp1 ASC ctr = counter-screen for NALP3 inhibitors: yeast caspase-1-ASC; 1,000 tested, 66% active; yeast expressing Caspase-1-ASC, luminescence counter screen; shares compounds with NALP3 yeast inh; AID 488784; inhibition, % at 10 µM
NALP3 retest = confirmation retest of NALP3 inhibitors in yeast; shares compounds with NALP3 yeast inh; yeast expressing human NALP3, luminescence read-out; inhibition, % at 10 µM; 1,000 tested, 53% active
* hit, by the source's call; x = no result given. Compounds with a hit are over-represented: about 4.2% of the library has one in this group of screens. Rule as the data show it, unless noted: active = inhibition above about 50%; inactive = the rest.

SMILES | NALP3 yeast inh | TIM10 inh | tim23-1 inh | tim10-1 inh | NALP1 yeast inh | V-ATPase pH | NALP3 yeast conf | Casp1 ASC ctr | NALP3 retest
CN(CC(=O)N1CCc2ccccc2C1)c1ccccc1 | 55.5* | 2.2 | 11.8 | -4.5 | 29.8 | -1.4 | 43.5 | 44.6 | 55.4*
Cn1c(=O)c(C(=O)NNC(=O)c2ccccc2F)c(O)c2ccccc21 | 64.1* | 10.9 | 37.3 | -41.7 | 17.0 | 3.4 | 81.9* | 44.9 | 54.2*
Cc1cccc(NC(=O)c2ccccc2O)c1C | 56.9* | -9.4 | 7.3 | -8.0 | 12.2 | -1.9 | 56.8* | 52.3* | 58.8*
CCCOc1cc(C)c(S(=O)(=O)N2CCOCC2)cc1C | 57.4* | 8.7 | 18.3 | 7.9 | 36.9 | x | 52.2* | x | x
Cc1ccc(C(=O)N/C(=C/c2cn(-c3ccccc3)nc2-c2ccccc2)C(=O)O)cc1 | 9.8 | 7.7 | 15.9 | -9.9 | 4.2 | 0.1 | x | x | x
Cc1cc(NC(=O)/C=C/c2ccco2)ccc1NC(=O)c1ccccc1 | 13.5 | -14.6 | 7.3 | -8.8 | 9.0 | -5.2 | x | x | x
Cn1nc(-c2ccccc2)c(C(=O)Nc2ccc(Cl)cc2)c1Cl | 81.3* | -29.8 | 7.7 | -11.6 | 13.1 | -3.9 | 86.2* | 54.7* | 30.8
CCN(CC)S(=O)(=O)c1cccc(-c2nc3n(n2)Cc2ccccc2-3)c1 | -107.4 | 36.6 | 16.5 | 29.2 | 3.0 | -0.3 | -0.4 | x | x
O=C(CNC(=O)c1ccccc1Br)N/N=C\c1cc([N+](=O)[O-])cc(Br)c1O | 50.8* | 2.1 | 13.2 | 14.6 | -6.1 | -3.7 | 36.9 | 22.6 | 35.5
COc1ccc(N=C2S/C(=C\c3ccc(N4CCOCC4)o3)C(=O)N2CCc2c[nH]c3ccccc23)cc1 | 57.2* | 12.1 | 25.5 | 2.1 | 5.9 | -1.8 | 53.5* | x | x
O=C(N/N=C/C=C/c1ccco1)c1cnccn1 | 27.8 | 5.5 | -6.4 | -18.1 | 24.1 | 1.4 | x | x | x
CC1(C)CC(=O)/C(=C\c2cccc([N+](=O)[O-])c2)C(C)(C)N1 | 58.7* | 7.6 | 35.4 | 22.1 | 67.2* | -2.5 | 55.1* | 23.1 | 37.2
Cc1cccc(C(=O)Nc2ccccc2NC(=O)c2cccc(C)c2)c1 | x | x | x | x | 24.5 | 2.5 | x | x | x
O=C(COc1ccc(Br)cc1Br)NC1CCCC1 | 61.9* | -19.8 | -2.2 | -12.8 | 18.8 | 6.2 | 56.4* | 53.4* | 46.8
COc1ccc(-c2cc(-c3c(O)c(OC)c4occc4c3OC)[nH]n2)cc1 | 6.7 | 19.9 | 26.6 | 26.5 | 5.0 | 0.0 | x | x | x
COc1cccc(NC(=O)c2cnn(-c3ccccc3)c2C)c1 | 51.1* | 0.8 | 21.9 | -2.9 | 9.2 | -0.8 | 59.0* | 50.0 | 43.8
COc1cc2nc(N(CCN(C)C)C(=O)c3ccc4ccccc4c3)sc2cc1OC | 8.1 | 10.4 | 21.5 | 5.3 | 10.1 | -1.0 | x | x | x
COc1cc(C(=O)N=c2sccn2C)c([N+](=O)[O-])cc1OC | 13.0 | 10.8 | 3.7 | 3.3 | -2.8 | -1.7 | x | x | x
C/C(=N/NS(=O)(=O)c1ccc(Cl)cc1)c1ccncc1 | 3.6 | 17.0 | 12.6 | 25.2 | 17.5 | -2.9 | x | x | x
Cc1ccc(C(=O)NC(=S)NNC(=O)c2ccccc2O)cc1 | 53.2* | 24.4 | 14.3 | 6.3 | 8.4 | 1.4 | 56.0* | 34.5 | 16.8
O=C(Nc1nc2cc3c(cc2s1)OCO3)C1CCCCC1 | 56.0* | 10.5 | 42.3 | 9.2 | 15.7 | -1.5 | 64.2* | 56.2* | 53.4*
CC(C)c1ccc2[nH]c(O)c(N=NC(=S)NCCc3ccccc3)c2c1 | 13.3 | 16.8 | 0.9 | 25.4 | 23.4 | -1.7 | x | x | x
C[C@H](NC(=O)c1[nH]cnc1C(=O)Nc1ccc(Cl)cc1)C(=O)OC(C)(C)C | 58.4* | 10.7 | 37.1 | 16.6 | x | 3.3 | 65.4* | 30.1 | 24.6
COCc1cc(C)nc(SCC(=O)Nc2ccccc2C)c1C#N | -10.9 | 2.1 | 13.5 | 12.4 | 1.5 | -0.5 | x | x | x
CCCCCCCCC(=O)N/N=C/c1cccc(Br)c1 | 5.2 | 18.9 | 23.5 | 21.1 | 7.0 | -5.8 | x | x | x
SMILES | NALP3 yeast inh | TIM10 inh | tim23-1 inh | tim10-1 inh | NALP1 yeast inh | V-ATPase pH | NALP3 yeast conf | Casp1 ASC ctr | NALP3 retest
O=C1c2ccsc2SCCN1Cc1ccc(F)cc1 | 65.3* | -6.9 | 6.4 | 23.9 | 12.8 | 3.4 | 71.8* | 63.2* | 33.5
O=C(COc1ccc(Br)cc1Cl)NC1CCCCC1 | 53.3* | -39.5 | 10.6 | -0.5 | 38.4 | 1.0 | 3.8 | x | x
O=C(Nc1cc(Cl)ccc1F)c1ccc(-n2cncn2)c([N+](=O)[O-])c1 | 26.2 | -4.2 | 6.7 | 0.5 | x | -4.9 | x | x | x
Cc1cccc(NCc2cc(Cl)ccc2O)n1 | 50.9* | -5.0 | 15.6 | 0.9 | 11.0 | -1.2 | 45.5 | 46.8 | 41.8
CCC(C)C(=O)Nc1nnc(SCC(=O)NC2CCCC2)s1 (stereo unspecified) | -20.6 | -7.1 | 21.2 | 9.7 | 23.2 | 1.2 | x | x | x
Cc1n[nH]c(C)c1Sc1ccccc1[N+](=O)[O-] | 4.4 | 6.2 | -6.6 | 5.7 | 5.3 | -3.6 | x | x | x
CN(C)CCCN(Cc1ccccc1)C(=S)Nc1cccc(C(F)(F)F)c1 | 14.7 | 5.3 | 8.3 | 24.7 | 18.0 | -0.5 | x | x | x
CNC(=S)NC1CC2CCCC(C1)N2Cc1ccc(C)cc1 (stereo unspecified) | 9.7 | -5.5 | 6.7 | -2.0 | -3.4 | 0.8 | x | x | x
CCOC(=O)c1sc(=S)n(-c2cc(OC)ccc2OC)c1N | 97.5* | 2.5 | 16.8 | -1.2 | 10.7 | 3.2 | 96.2* | 71.1* | 56.9*
Cc1noc(C)c1C(=O)Nc1nc2ccccc2s1 | 50.3* | 3.6 | 16.2 | 12.2 | x | 5.5 | 48.8* | 39.0 | 30.6
CC(Oc1ccc(F)cc1)C(=O)Nc1cc(C(F)(F)F)ccc1-n1cncn1 (stereo unspecified) | 50.0 | 0.8 | 23.4 | 30.6 | x | 6.5 | 64.2* | 42.5 | 38.0
S=C(NCc1ccco1)Nc1ccc(Br)cn1 | 15.1 | 21.3 | 33.5 | 15.9 | 15.6 | -2.7 | x | x | x
O=C(NCCC1=CCCCC1)c1cnsn1 | -3.8 | 1.5 | 6.3 | 12.0 | 7.5 | -2.0 | x | x | x
CCc1cccc(NC(=O)c2cnn(-c3ccccc3)c2C)c1 | 58.8* | -49.3 | 34.6 | -14.0 | 15.0 | 0.2 | 67.1* | 56.8* | 67.2*
CC(C)c1ccc(C(CC(=O)O)NC(=O)c2cccs2)cc1 (stereo unspecified) | -2.4 | -5.8 | 7.2 | 9.6 | 20.3 | 0.3 | x | x | x
O=C(CCl)Nc1cc(-c2ccccc2)nn1-c1ccccc1 | 55.3* | 25.5 | 43.2 | 21.5 | 77.4* | 3.4 | 66.2* | 77.8* | 69.3*
CCC(C)(C)n1nnnc1C(c1ccccn1)N1CCCCC1 (stereo unspecified) | -3.5 | 13.5 | 28.7 | 16.8 | 11.2 | -2.4 | x | x | x
O=C(/C=C/c1ccccc1)c1c[nH]c2ccccc12 | 50.2* | -23.9 | 16.0 | -59.7 | 0.1 | 0.9 | 62.6* | x | x
